# Assay results: ChEMBL document CHEMBL1961873, “Compounds: GSK PKIS; Assays: Nanosyn kinase panel” (2012)
# Several values for one entry are separate records, joined by “and”; a condition that tells them apart may be missing. Equal values may be shown once.
# Tests used:
# [1] = biological target: RAF proto-oncogene serine/threonine-protein kinase (Homo sapiens) (UniProt P04049); conditions: at 1 µM;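 note: values are the mean percent inhibition of CRAF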
# [2] = biological target: T1, Interleukin-1 receptor-associated kinase 4 (Homo sapiens) (UniProt Q9NWZ3); conditions: at 0.1 µM
# T1 sequence (whole entry): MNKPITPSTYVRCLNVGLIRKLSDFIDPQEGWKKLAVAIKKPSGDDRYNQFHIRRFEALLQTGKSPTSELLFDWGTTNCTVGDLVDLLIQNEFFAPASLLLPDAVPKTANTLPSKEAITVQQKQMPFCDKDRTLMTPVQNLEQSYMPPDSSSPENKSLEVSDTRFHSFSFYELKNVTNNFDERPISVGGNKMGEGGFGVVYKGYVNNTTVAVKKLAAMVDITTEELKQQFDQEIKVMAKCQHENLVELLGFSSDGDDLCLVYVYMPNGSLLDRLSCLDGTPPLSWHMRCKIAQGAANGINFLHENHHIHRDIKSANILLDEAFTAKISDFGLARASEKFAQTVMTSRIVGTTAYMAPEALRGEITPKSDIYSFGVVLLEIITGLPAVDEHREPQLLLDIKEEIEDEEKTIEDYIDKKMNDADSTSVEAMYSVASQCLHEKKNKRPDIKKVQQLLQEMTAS
# [3] = biological target: T1, Interleukin-1 receptor-associated kinase 4 (Homo sapiens); conditions: at 1 µM
# [4] = biological target: Leucine-rich repeat serine/threonine-protein kinase 2 (Homo sapiens) (UniProt Q5S007); conditions: at 0.1 µM
# Sequence of Leucine-rich repeat serine/threonine-protein kinase 2 (Homo sapiens) (Q5S007 whole entry): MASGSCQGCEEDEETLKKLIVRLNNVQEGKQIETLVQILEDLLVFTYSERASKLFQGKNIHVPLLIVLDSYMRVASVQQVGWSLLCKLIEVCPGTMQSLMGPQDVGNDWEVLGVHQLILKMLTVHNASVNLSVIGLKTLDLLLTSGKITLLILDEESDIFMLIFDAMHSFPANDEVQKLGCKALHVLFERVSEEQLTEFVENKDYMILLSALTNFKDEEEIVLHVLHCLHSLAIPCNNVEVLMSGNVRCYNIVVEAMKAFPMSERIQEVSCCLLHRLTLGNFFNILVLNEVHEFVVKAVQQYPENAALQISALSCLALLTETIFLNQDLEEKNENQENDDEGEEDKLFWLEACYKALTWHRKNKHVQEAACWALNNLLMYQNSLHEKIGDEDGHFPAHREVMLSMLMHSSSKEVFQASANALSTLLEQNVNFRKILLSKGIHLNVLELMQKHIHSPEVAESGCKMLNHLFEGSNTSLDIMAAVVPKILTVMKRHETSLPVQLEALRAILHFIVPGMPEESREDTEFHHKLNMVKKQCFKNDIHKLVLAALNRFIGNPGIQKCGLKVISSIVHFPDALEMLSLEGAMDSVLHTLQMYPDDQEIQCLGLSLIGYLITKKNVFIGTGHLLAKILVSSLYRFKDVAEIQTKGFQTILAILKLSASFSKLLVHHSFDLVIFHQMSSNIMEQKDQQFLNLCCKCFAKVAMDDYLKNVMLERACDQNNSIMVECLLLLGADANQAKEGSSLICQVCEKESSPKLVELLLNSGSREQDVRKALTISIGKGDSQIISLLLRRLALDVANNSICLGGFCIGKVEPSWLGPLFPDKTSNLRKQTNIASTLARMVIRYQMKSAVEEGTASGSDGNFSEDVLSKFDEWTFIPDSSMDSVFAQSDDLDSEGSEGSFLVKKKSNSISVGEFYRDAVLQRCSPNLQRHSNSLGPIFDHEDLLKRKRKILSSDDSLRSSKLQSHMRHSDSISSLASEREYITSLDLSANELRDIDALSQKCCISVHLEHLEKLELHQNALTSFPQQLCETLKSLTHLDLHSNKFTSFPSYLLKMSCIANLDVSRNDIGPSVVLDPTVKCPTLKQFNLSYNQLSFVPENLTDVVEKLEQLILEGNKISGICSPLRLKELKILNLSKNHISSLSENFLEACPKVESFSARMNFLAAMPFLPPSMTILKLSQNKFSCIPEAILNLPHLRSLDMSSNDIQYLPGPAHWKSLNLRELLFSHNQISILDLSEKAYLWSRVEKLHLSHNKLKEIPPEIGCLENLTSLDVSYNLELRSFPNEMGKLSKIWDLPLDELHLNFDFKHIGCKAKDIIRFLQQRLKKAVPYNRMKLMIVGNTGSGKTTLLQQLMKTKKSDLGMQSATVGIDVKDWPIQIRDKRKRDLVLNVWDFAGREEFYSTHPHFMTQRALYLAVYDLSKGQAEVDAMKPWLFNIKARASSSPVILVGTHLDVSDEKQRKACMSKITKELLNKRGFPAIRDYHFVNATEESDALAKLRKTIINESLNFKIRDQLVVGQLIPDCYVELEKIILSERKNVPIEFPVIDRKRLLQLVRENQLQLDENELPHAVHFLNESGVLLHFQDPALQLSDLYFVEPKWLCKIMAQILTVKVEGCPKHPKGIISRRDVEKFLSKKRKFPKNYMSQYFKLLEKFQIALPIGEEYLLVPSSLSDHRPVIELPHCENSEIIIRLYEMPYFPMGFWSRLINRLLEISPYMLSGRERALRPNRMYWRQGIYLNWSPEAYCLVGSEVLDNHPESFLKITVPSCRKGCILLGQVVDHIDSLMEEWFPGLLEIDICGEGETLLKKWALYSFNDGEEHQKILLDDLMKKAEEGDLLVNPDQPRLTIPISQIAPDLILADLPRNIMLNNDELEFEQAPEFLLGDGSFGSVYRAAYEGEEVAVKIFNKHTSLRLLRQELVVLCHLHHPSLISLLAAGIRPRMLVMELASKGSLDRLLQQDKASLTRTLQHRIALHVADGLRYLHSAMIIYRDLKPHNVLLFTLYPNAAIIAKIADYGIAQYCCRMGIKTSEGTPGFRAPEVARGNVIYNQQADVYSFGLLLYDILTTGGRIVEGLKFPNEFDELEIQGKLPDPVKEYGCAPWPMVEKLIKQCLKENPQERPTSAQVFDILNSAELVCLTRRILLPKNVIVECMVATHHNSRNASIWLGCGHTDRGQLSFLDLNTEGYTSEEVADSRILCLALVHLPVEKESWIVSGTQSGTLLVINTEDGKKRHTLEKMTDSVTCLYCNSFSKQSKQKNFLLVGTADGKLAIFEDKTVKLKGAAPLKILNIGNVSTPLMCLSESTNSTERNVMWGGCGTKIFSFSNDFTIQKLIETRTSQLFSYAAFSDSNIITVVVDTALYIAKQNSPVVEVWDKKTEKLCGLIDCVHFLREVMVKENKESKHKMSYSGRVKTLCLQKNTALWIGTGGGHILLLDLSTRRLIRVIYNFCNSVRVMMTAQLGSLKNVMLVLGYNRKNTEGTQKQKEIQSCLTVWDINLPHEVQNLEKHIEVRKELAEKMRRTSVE
# [5] = biological target: Leucine-rich repeat serine/threonine-protein kinase 2 (Homo sapiens) (UniProt Q5S007); conditions: at 1 µM
# [6] = system: Leucine-rich repeat serine/threonine-protein kinase 2 (Homo sapiens), Q5S007 [G2019S]; conditions: at 0.1 µM
# Sequence of Leucine-rich repeat serine/threonine-protein kinase 2 (Homo sapiens), Q5S007 [G2019S] (Q5S007 whole entry G2019S): as the sequence (Q5S007 whole entry) above, with G2019S counted along it
# [7] = system: Leucine-rich repeat serine/threonine-protein kinase 2 (Homo sapiens), Q5S007 [G2019S]; conditions: at 1 µM
# Sequence of RAF proto-oncogene serine/threonine-protein kinase (Homo sapiens) (P04049 whole entry): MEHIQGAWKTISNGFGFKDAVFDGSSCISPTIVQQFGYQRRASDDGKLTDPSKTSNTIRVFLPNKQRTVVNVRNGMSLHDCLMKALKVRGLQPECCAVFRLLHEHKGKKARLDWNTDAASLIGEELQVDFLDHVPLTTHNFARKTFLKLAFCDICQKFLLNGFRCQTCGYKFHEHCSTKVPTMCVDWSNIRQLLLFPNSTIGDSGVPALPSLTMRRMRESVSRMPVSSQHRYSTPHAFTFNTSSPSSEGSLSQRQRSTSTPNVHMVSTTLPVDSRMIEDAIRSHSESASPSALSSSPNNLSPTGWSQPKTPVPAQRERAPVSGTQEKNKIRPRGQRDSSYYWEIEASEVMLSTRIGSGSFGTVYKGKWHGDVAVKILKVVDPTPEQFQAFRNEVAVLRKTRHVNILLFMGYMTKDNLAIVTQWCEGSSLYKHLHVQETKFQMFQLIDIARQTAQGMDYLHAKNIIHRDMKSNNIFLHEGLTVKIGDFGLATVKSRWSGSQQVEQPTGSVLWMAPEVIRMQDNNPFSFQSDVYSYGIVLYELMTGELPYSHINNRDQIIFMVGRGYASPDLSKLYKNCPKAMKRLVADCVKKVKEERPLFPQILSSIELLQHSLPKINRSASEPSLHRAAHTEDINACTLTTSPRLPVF
SMILES,inhibition [1],inhibition [2],inhibition [3],inhibition [4],inhibition [5],inhibition [6],inhibition [7]
CS(=O)(=O)CCNCc1ccc(-c2ccc3ncnc(Nc4ccc(OCc5cccc(C(F)(F)F)c5)cc4)c3c2)o1,-2.29%,2.1%,3.11%,1.61%,5.55%,4.24%,7.8%
CN1CCC(C(=O)Nc2n[nH]c3nc(-c4ccc(O)cc4)c(Br)cc23)CC1,2.83% and -8.49%,3.04% and 2.37%,2.24% and 1.33%,-2.84% and -1.67%,2.03% and 7.36%,-0.31% and 1.49%,4.77% and 5.48%
Cc1nnc(-c2cccc(-c3ccc(C(=O)NCC4CC4)cc3)c2)o1,1.67%,-1.48%,2.66%,3.32%,5.55%,4.33%,7.83%
Cc1cc(O)cc(C)c1/C=C/c1cncc(C(N)=O)c1,5.31%,-1.86%,0.71%,1.8%,6.26%,3.18%,13.3%
COc1cc2c(cc1Nc1nc(Nc3cccc(F)c3C(N)=O)c3cc[nH]c3n1)N(C(=O)CN1CCN(C(C)C)CC1)CC2,-4.19%,-0.19%,-0.43%,25.8%,76.8%,41.5%,59.8%
COC(=O)Nc1nc2ccc(Oc3ccc(NC(=O)Nc4cc(C(F)(F)F)ccc4F)cc3)cc2s1,60.1%,1.94%,0.25%,17.4%,48.5%,9.18%,37.8%
O=C(O[C@H]1CN[C@H](C#Cc2cc3ncnc(Nc4ccc(OCc5cccc(F)c5)c(Cl)c4)c3s2)C1)N1CCOCC1,0.51%,1.13%,2.48%,2.8%,7.32%,4.61%,8.39%
Cc1c2ccc(N(C)c3ccnc(Nc4cccc(S(N)(=O)=O)c4)n3)cc2nn1C,41%,4.14%,3.25%,0.45%,9.99%,1.58%,12.6%
NC(=O)c1ccc2c(-c3ccnc(NCCCO)n3)c(-c3ccc(F)cc3)nn2c1,-4.3%,1.46%,2.22%,5.47%,7.44%,6.54%,9.18%
O=C1Nc2ccccc2/C1=C1\CCc2cc(O)ccc21,-4.27%,0.67%,5.31%,17.6%,66.3%,22.1%,63.6%
CN(C)CCNC(=O)Nc1ccc(N(C)c2ccnc(Nc3ccc(CS(C)(=O)=O)cc3)n2)cc1,-0.82%,-4.3%,2.15%,4.46%,11.5%,6.1%,23%
COc1cc(N2CCN(C(C)C)CC2)ccc1Nc1nc(Nc2cccc3ncccc23)c2cc[nH]c2n1,10.1%,5.39%,-0.29%,13%,23.2%,24.5%,63%
COc1ccc2ncn(-c3cc(O[C@H](C)c4ccccc4C(F)(F)F)c(C(N)=O)s3)c2c1,0.1%,1.48%,0.87%,4.72%,15.9%,5.16%,31%
c1ccc(-c2n[nH]cc2-c2ccnc(-c3ccc(OCCn4ccnc4)cc3)c2)nc1,-2.1%,4.92%,0.82%,0.79%,7.44%,3.12%,14.5%
COc1ccccc1-c1cc(/C=C2\C(=O)Nc3ncc(Br)cc32)cc(Br)c1O,-9.49%,2.4%,1.85%,7.41%,17.6%,13.5%,55.3%
